An excerpt weighted towards active compounds, which were near 7.6% of everything screened.
VP16 counter: Gal4-VP16 reporter inhibition counter-screen; 310,000 tested, 3.5% active; Drosophila S2 Gal4-VP16 UAS-luciferase, luminescence, 20 h; Potency, µM (highest dose often 53.6 µM), for the others: top-dose activity, negative = inhibition, most hits filed as inhibitors;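 note: Gal4-VP16 expression switched on by copper sulfate through the metallothionein promoter; potency is the fitted concentration of half-maximal effect; % is set by controls: 0 for no effect and ±100 for the full control effect; nearly all actives have a fitted effect of over 50% in size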
ELG1 repair inh: inhibitors of ELG1-dependent DNA repair in HEK293T cells; 330,000 tested, 2.3% active; HEK293T ELG1-luciferase reporter, luminescence, 16 h; DNA damage induced by 5-fluorouridine; Potency, µM (top dose mostly 46.1 µM), for inactives: at the highest dose activity change, negative = inhibition, most hits filed as inhibitors; note: potency is the fitted concentration of half-maximal effect; % is set by controls: 0 for no effect and ±100 for the full control effect; nearly all actives have a fitted effect of over 55% in size
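Overnight (16 hr) co-exposure of 2,000 cells/well to 5-fluorouridine and compound at 37 °C preceded detection. Luciferase was quantified via ONE-Glo luminescence; loss of signal denotes inhibition.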
RORg inh: ROR gamma (mouse) transcription inhibition | 310,000 tested, 5.4% active | P51450 | Potency, µM (series often up to 53.6 µM), for the others: at the top dose activity change, negative = inhibition, hits mostly inhibitors | Drosophila S2 Gal4-RORgamma UAS-luciferase reporter, 20 h; note: potency is the fitted concentration of half-maximal effect; % is set by controls: 0 for no effect and ±100 for the full control effect; nearly all actives have a fitted effect of over 60% in size
Target sequence (P51450 whole entry, looked up, the tested form may be a part): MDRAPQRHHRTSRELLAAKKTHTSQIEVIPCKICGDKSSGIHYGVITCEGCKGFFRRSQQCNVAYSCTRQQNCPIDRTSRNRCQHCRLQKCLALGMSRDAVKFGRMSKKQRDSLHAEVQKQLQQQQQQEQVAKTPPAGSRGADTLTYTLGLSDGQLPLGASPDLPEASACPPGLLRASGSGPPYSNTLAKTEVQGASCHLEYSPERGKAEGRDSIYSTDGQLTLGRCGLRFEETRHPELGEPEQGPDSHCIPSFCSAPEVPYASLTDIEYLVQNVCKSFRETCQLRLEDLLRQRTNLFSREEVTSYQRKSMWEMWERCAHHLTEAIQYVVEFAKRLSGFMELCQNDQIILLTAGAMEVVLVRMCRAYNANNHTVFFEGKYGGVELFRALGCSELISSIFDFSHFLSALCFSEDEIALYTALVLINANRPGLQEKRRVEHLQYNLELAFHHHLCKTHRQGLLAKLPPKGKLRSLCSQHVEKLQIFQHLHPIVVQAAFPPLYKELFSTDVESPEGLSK
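Stably transfected Drosophila Schneider cells are the test system, with ROR gamma fused to Gal4 and luciferase under UAS control; luminescence is read after 20 hr of 700 uM copper sulfate induction at ambient temperature.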
Giardia killer: kills Giardia lamblia; 340,000 tested, 0.15% active; Giardia lamblia trophozoite viability; activity change, % at 7.66 µM, hits read low; in the data active = activity change below about -80%; inconclusive = between about -30% and that limit;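 note: parasites exposed to compound for two days anaerobically before the ATP read; % is set by controls: 0 for no effect and ±100 for the full control effect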
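Anaerobic 48 hrs incubation at 37 deg C of 100 trophozoites/well with test compounds; ATPLite 1-Step luminescence, 15-30 min RT, reports cellular ATP as viability.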
BRCA1 expr act: BRCA1 expression activation; Potency, µM (titrated, usually from 46.1 µM), without a hit: at the top dose activation, hits mostly activators; MCF7-BRCA1-FFLuc reporter, luminescence, 48 h; response scale: scaled: vehicle 0%, 10 µM genistein 100%; AID 624202; 380,000 tested, 1.1% active; note: potency is the fitted concentration of half-maximal effect; nearly all actives have a fitted effect of over 80% in size
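Quantitative HTS in MCF7 cells stably reporting BRCA1 expression via firefly luciferase. Compound treatment lasts 48 h at 37 °C in phenol-red free MEM. Activation is expressed relative to genistein at 10 microM and DMSO.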
p53 reactivator: restores transcriptional activity of mutant p53. H1299 p53-A138V BP100-luciferase reporter, luminescence, 24 h. Potency, µM (titrated, usually from 92.2 µM), without a hit: top-dose activity change, positive = activation, usual class: activators. 320,000 tested, 0.063% active. AID 504706; note: potency is the fitted concentration of half-maximal effect; % of control where 0% means no effect; nearly all actives have a fitted effect of over 45% in size
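H1299 (p53-null), stable ts p53-A138V + BP100-Luc; 1000 cells/well, Opti-MEM/10% FBS; cpd 4 pt, 1:5; 24 h, 37 deg C, 5% CO2; detection reagent 10 min RT; luminescence.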
* hit, by the source's call; [ ] = remark or other dose. Unless noted, calls come from the whole dose curve; as a rule, active = well fitted curve in the direction sought with a large enough effect; inconclusive = small, poorly fitted or top-dose-only effect, or another doubt; inactive = no such curve, though single readings can be large; an effect the other way counts as inactive or inconclusive.

O=C(/C=C/c1cccc(Oc2ccccc2)c1)N1CCOCC1 was read as VP16 counter -15%, ELG1 repair inh inconclusive, RORg inh inconclusive, Giardia killer -3, BRCA1 expr act 8.9µM* and p53 reactivator 20%.
O=C(O)c1ccc(N/N=C2/CCCc3ccccc32)cc1 was read as VP16 counter 0%, ELG1 repair inh inconclusive, RORg inh 1%, Giardia killer -18, BRCA1 expr act 7.1µM* and p53 reactivator 6%.
`COc1ccc(/C=N/NC(=O)Nc2cccc3nsnc23)cc1` gave VP16 counter inconclusive, ELG1 repair inh 18%, RORg inh 6%[10 µM], Giardia killer 3, BRCA1 expr act -45% and p53 reactivator 13%.
`Cc1c(C(=O)O)cccc1-c1ccc(/C=C2/NC(=O)N(c3ccccc3)C2=O)o1` gave VP16 counter -17%, ELG1 repair inh inconclusive, RORg inh 14%, Giardia killer 2, BRCA1 expr act 104% and p53 reactivator 11%.
CCOC(=O)CCNC(=O)Nc1ccc2nc(C)n(Cc3ccc(Cl)cc3)c(=O)c2c1 was read as VP16 counter -2%, ELG1 repair inh 15µM*, RORg inh -13%, Giardia killer -9, BRCA1 expr act 5% and p53 reactivator -8%.
For Cc1cc(C)n(-c2nc(NCCCN(C)C)c3c4c(sc3n2)CCCC4)n1 the results were VP16 counter 7.1µM*, ELG1 repair inh 0%, RORg inh 4µM*, Giardia killer -3, BRCA1 expr act -12% and p53 reactivator 5%.
COc1ccc(OC)c(NC(=O)CN(Cc2ccc(F)cc2)C2CCCCC2)c1 was read as VP16 counter 18µM*, ELG1 repair inh -9%, RORg inh inconclusive, Giardia killer 3, BRCA1 expr act -35% and p53 reactivator 3%.
For Cc1c(C(=O)NCc2ccc(F)cc2)oc2ccc(S(=O)(=O)N3CCOCC3)cc12 the results were VP16 counter 13%, ELG1 repair inh inconclusive, RORg inh 32%, Giardia killer -20, BRCA1 expr act -19% and p53 reactivator -3%.
For CCc1ccc(NC(=O)Nc2ccon2)cc1 the results were VP16 counter -12%, ELG1 repair inh inconclusive, RORg inh 15%, Giardia killer 6, BRCA1 expr act 3.2µM* and p53 reactivator inconclusive.
`COc1cc(CNCc2ccccc2)ccc1OCC(O)c1ccccc1` (stereo not drawn) gave VP16 counter -5%, ELG1 repair inh 5%, RORg inh -31%, Giardia killer 9, BRCA1 expr act 3% and p53 reactivator -1%.
Screening Cc1cc(C)cc(N(C(=O)CNC(=O)c2ccco2)C(C(=O)NC2CCCC2)c2ccncc2)c1 (stereo not drawn) returned VP16 counter 6%, ELG1 repair inh -19%, RORg inh 29%, Giardia killer -13, BRCA1 expr act -9% and p53 reactivator 1%.
O=C(COc1ccc(Cl)cc1)NNC(=S)NCc1ccccc1 was read as VP16 counter 5.6µM*, ELG1 repair inh inconclusive, RORg inh 1.1µM*, Giardia killer -9, BRCA1 expr act -20% and p53 reactivator -8%.
O=C(/C=C/c1cccs1)N1CCC2(CC1)Oc1ccc(Cl)cc1C(=O)C21CC(c2cccnc2)=NO1 (stereo not drawn) was read as VP16 counter 0%, ELG1 repair inh inconclusive, RORg inh 29%, Giardia killer -20, BRCA1 expr act -34% and p53 reactivator -2%.
COc1ccc(NC(=S)N/N=C2\CC(C)(C)Oc3ccc(OC)cc32)cc1 was read as VP16 counter 2µM*, ELG1 repair inh -3%, RORg inh 1.4µM*, Giardia killer -14, BRCA1 expr act -72% and p53 reactivator 0%.
Screening Fc1cccc(CCN2C(=S)NC[C@@H]2CC2CCCCC2)c1 returned VP16 counter 6.3µM*, ELG1 repair inh -2%, RORg inh 2µM*, Giardia killer inconclusive, BRCA1 expr act -22% and p53 reactivator 8%.
Screening CCN(CC)c1ccc(NC(=O)c2cc(Cl)ccc2OC)cc1 returned VP16 counter -3%, ELG1 repair inh 3%, RORg inh 40%, Giardia killer -10, BRCA1 expr act -47% and p53 reactivator 2%.

Assay outcomes from PubChem BioAssay.
